# Results published in the supplement of paper PMC11732987, “Enantioselective OTUD7B fragment discovery through chemoproteomics screening and high-throughput optimisation” (Communications Chemistry, 2025).
# Unmarked numbers belong to inactive results.
# Key:
# Experiment in all cases: log2 ratio of Biotin-Ahx-Ub-VS probe labelling (fragment/DMSO); higher = less target engagement (more negative = stronger competition), active = hit call of the paper (q ≤ 0.05, log2 ratio ≤ -1)
# Details in all cases: compound concentration: 200 uM; treatment time: 3 h
# OTUD6B = target: T1, OTUD6B (UniProt Q8N6M0)
# T1 sequence (whole entry): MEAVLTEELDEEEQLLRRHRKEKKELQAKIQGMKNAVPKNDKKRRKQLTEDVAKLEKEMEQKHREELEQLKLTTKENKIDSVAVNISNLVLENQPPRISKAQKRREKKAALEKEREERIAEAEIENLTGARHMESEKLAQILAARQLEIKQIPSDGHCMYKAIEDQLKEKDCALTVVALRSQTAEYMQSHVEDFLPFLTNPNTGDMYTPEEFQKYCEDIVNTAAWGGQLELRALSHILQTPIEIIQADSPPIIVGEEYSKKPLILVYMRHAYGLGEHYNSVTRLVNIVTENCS
# Outline: (§1)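 Labelled DUBs were enriched with NeutrAvidin, digested with LysC and trypsin, and run by diaPASEF LC-MS/MS. The labelling used Biotin-Ahx-Ub-VS at 0.5 µM final for 1 h on HEK293T lysate (495 µg per sample) previously treated in triplicate with fragment at 200 µM or vehicle for 3 h. Values are average log2 fragment/vehicle ratios by unpaired t-test on global-median-normalised Spectronaut quantities of proteins with ≥2 unique peptides.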
# OTUD7B = target: T2, OTUD7B (UniProt Q6GQQ9)
# T2 sequence (whole entry): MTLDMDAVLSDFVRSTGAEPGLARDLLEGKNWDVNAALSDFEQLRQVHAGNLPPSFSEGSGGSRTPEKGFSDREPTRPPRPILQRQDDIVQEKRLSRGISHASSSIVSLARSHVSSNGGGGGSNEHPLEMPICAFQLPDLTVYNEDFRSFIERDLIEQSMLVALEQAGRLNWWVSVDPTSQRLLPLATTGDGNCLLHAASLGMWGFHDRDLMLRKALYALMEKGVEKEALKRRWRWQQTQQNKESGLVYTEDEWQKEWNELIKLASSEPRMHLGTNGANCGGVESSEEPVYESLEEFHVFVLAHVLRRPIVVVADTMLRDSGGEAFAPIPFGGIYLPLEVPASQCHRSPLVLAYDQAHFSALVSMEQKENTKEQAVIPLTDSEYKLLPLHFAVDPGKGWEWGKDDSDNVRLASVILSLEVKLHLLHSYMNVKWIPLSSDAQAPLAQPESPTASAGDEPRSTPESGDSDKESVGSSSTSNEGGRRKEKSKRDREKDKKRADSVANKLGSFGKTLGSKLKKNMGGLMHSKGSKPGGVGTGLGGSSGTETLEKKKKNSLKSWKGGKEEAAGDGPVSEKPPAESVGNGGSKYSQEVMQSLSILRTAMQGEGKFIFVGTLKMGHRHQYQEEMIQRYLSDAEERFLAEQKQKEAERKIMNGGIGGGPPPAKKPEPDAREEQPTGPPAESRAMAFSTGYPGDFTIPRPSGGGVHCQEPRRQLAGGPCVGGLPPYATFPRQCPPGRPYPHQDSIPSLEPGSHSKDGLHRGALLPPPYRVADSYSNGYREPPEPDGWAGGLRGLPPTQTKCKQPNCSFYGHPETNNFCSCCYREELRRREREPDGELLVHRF
# Outline: as §1
# PRPF8 = PRPF8 (UniProt Q6P2Q9)
# Outline: as §1
# PSMD7 = target: T3, PSMD7 (UniProt P51665)
# T3 sequence (whole entry): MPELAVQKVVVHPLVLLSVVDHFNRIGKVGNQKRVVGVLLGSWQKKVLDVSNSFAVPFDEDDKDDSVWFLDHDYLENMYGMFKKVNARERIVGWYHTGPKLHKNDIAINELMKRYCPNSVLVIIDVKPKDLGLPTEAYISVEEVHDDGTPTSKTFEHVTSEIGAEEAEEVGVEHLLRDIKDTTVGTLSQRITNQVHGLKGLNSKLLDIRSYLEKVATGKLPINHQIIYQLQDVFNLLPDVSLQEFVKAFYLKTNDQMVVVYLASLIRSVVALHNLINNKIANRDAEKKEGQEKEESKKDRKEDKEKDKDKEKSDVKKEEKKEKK
# Outline: as §1
# UCHL1 = UCHL1 (UniProt P09936)
# Chain of UCHL1 (P09936 whole entry, looked up): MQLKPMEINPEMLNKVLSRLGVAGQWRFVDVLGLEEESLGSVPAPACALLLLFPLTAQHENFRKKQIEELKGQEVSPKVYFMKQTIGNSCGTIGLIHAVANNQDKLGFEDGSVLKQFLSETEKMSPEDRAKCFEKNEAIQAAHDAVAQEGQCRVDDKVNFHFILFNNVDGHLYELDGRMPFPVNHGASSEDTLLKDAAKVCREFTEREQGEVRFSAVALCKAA
# Outline: as §1
# UCHL3 = target: T4, UCHL3 (UniProt P15374)
# T4 sequence (whole entry): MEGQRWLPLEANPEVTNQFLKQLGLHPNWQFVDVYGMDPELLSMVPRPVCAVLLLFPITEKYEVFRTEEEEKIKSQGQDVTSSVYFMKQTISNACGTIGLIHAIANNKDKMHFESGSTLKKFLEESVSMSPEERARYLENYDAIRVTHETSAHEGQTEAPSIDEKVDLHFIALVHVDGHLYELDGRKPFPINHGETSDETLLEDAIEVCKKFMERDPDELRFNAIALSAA
# Outline: as §1
# UCHL5 = target: T5, UCHL5 (UniProt Q9Y5K5)
# T5 sequence (whole entry): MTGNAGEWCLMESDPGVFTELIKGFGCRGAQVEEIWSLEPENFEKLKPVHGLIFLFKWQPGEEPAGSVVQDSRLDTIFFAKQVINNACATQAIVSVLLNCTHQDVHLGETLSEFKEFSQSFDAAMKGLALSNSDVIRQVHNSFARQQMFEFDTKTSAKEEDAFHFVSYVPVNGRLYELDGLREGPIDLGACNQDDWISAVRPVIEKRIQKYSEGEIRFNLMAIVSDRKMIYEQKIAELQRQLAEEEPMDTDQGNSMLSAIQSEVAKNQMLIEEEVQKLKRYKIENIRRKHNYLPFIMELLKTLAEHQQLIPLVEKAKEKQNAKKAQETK
# Outline: as §1
# USP10 = USP10 (UniProt Q14694)
# Chain of USP10 (Q14694 whole entry): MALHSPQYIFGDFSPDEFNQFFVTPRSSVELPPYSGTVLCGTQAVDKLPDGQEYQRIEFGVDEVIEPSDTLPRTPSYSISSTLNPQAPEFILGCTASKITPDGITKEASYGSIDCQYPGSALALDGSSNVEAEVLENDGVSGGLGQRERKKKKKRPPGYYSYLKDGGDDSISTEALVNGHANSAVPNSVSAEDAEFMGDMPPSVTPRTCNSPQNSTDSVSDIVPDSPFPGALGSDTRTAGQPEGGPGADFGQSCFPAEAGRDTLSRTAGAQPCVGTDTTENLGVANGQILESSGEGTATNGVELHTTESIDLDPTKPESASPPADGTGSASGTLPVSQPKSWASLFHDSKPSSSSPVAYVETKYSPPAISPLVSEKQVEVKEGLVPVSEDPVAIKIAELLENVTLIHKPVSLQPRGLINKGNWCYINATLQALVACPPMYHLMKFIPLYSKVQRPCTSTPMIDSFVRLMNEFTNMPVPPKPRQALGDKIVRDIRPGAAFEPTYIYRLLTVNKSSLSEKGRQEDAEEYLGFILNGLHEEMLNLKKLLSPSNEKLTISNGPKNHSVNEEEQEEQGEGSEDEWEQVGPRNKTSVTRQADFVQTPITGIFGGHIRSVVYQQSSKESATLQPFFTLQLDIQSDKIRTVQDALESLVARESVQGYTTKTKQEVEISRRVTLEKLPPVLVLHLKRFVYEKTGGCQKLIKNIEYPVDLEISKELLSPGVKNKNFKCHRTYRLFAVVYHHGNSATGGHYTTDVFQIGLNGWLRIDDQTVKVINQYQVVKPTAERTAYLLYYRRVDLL
# Outline: as §1
# USP15 = target: T6, USP15 (UniProt Q9Y4E8)
# T6 sequence (whole entry): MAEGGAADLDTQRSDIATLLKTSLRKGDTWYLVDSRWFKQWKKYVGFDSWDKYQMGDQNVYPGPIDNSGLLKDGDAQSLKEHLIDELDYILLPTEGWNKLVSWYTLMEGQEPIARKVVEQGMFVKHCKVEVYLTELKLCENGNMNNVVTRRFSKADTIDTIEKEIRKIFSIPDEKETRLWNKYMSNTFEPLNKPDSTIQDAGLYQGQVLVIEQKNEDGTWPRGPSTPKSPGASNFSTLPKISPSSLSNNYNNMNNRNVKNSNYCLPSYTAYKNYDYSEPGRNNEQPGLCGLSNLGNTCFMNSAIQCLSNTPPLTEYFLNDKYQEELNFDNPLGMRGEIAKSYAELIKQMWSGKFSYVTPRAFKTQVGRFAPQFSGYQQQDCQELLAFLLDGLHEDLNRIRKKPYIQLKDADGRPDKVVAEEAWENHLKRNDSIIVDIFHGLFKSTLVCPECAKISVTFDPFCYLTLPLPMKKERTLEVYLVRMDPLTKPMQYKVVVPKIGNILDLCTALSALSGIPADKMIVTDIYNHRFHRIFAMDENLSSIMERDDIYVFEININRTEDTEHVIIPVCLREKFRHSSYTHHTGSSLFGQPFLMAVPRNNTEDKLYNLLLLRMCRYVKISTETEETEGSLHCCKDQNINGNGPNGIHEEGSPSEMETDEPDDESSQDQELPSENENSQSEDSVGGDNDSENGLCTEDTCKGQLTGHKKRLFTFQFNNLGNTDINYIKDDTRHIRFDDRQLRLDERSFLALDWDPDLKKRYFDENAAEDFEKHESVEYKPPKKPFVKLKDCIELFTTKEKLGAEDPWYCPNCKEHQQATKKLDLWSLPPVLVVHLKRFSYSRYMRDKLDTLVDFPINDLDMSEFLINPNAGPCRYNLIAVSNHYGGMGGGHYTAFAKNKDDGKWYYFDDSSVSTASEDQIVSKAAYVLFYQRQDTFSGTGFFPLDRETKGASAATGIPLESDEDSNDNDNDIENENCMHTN
# Outline: as §1
# USP16 = USP16 (UniProt Q9Y5T5)
# Chain of USP16 (Q9Y5T5 whole entry, looked up): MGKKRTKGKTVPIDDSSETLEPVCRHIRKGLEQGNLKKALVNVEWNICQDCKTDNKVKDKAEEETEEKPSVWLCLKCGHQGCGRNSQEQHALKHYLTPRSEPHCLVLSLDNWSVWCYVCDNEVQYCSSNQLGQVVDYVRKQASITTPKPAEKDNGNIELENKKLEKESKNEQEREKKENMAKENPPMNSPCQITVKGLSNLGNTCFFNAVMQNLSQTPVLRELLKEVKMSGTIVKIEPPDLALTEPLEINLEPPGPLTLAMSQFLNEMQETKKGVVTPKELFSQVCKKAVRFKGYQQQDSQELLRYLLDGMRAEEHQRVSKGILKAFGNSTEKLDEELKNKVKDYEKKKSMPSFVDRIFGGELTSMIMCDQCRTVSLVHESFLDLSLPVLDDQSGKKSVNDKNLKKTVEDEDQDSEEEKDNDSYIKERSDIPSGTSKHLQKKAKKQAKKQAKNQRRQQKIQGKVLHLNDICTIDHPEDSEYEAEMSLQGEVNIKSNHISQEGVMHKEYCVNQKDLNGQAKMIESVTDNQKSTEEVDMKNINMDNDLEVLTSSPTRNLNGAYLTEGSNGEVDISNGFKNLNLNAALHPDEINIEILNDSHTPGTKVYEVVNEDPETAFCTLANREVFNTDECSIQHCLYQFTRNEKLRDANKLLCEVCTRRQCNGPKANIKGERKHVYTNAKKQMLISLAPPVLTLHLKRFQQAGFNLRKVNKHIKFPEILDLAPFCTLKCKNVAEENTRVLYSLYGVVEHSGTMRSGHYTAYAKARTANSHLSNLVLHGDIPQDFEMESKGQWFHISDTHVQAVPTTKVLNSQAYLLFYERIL
# Outline: as §1
SMILES,log2 ratio of Biotin-Ahx-Ub-VS probe labelling (OTUD6B),log2 ratio of Biotin-Ahx-Ub-VS probe labelling (OTUD7B),log2 ratio of Biotin-Ahx-Ub-VS probe labelling (PRPF8),log2 ratio of Biotin-Ahx-Ub-VS probe labelling (PSMD7),log2 ratio of Biotin-Ahx-Ub-VS probe labelling (UCHL1),log2 ratio of Biotin-Ahx-Ub-VS probe labelling (UCHL3),log2 ratio of Biotin-Ahx-Ub-VS probe labelling (UCHL5),log2 ratio of Biotin-Ahx-Ub-VS probe labelling (USP10),log2 ratio of Biotin-Ahx-Ub-VS probe labelling (USP15),log2 ratio of Biotin-Ahx-Ub-VS probe labelling (USP16)
O=C(CCl)NCc1cccc(F)c1,-0.0396,-0.597,-0.208,-0.138,-1.24 (active),0.227,-0.0221,-0.156,-0.273,-0.133
O=C(CCl)NC1CCN(C(=O)C2CCCCC2)CC1,0.191,-0.643,0.0534,-0.106,-0.513,0.338,0.125,-0.0591,-0.0587,-0.0778
Cc1conc1C1CN(C(=O)CCl)C1,-0.688,-1.6 (active),-0.125,-0.499,-2.04 (active),-0.637,-0.912,-0.254,-1.15 (active),-0.0913
O=C(CCl)NC1CCC(C(F)(F)F)CC1 (stereo not given),-0.153,-0.576,0.103,-0.258,-1.31 (active),0.327,-0.0657,-0.141,-0.158,-0.000805
O=C(CCl)N(Cc1ccsc1)C1CC1,0.0351,-0.317,-0.0299,-0.114,-0.773,0.415,-0.238,-0.125,0.02,0.463
Cc1ccccc1CN(C)C(=O)CCl,-0.788,-0.98,-0.0478,-0.18,-1.98 (active),-0.483,-1.01 (active),-0.154,-0.803,-0.62
Cc1cccc(C)c1NC(=O)CCl,-0.307,-0.52,-0.0544,-0.245,-1.48 (active),0.0922,-0.309,-0.108,-0.203,-0.0305
Cc1n[nH]c(=O)c2c(NC(=O)CCl)oc(C)c12,0.111,-0.365,0.175,0.0225,-0.344,0.303,-0.0452,-0.0909,-0.014,-0.0991
CCN(Cc1ccc(C#N)cc1F)C(=O)CCl,-0.409,-0.641,0.0668,-0.234,-1.35 (active),0.0414,-0.5,-0.11,-0.275,0.17
Cc1ncsc1CCNC(=O)CCl,0.143,-0.157,0.116,0.433,-1.31 (active),0.292,-0.131,0.0995,0.22,0.106
Cc1noc(C)c1CNC(=O)CCl,-0.543,-1.46 (active),-0.184,-0.529,-2.12 (active),-0.701,-0.89,-0.261,-0.867,-0.591
O=C(CCl)Nc1ccc(F)cc1Cl,-0.388,-0.667,0.079,-0.115,-1.44,-0.112,-0.49,-0.129,0.0309,-0.265
CN(C)S(=O)(=O)c1ccccc1CNC(=O)CCl,-0.265,-0.0445,-0.0375,-0.18,-1.18 (active),0.0942,-0.199,-0.156,-0.0655,0.14
Cc1noc(N2CCN(C(=O)CCl)CC2)n1.Cl,-0.229,-0.413,-0.079,0.128,-1.52 (active),0.0214,-0.188,-0.076,-0.285,0.132
Cc1ccccc1C1(CNC(=O)CCl)CCOCC1,-0.054,-0.293,-0.0655,-0.0606,-1.45 (active),0.231,-0.272,-0.0236,-0.102,0.242
